Results reported in the supplement of paper PMC10681739.

Molecular target: T1, ETS1 (UniProt P14921)
T1 sequence: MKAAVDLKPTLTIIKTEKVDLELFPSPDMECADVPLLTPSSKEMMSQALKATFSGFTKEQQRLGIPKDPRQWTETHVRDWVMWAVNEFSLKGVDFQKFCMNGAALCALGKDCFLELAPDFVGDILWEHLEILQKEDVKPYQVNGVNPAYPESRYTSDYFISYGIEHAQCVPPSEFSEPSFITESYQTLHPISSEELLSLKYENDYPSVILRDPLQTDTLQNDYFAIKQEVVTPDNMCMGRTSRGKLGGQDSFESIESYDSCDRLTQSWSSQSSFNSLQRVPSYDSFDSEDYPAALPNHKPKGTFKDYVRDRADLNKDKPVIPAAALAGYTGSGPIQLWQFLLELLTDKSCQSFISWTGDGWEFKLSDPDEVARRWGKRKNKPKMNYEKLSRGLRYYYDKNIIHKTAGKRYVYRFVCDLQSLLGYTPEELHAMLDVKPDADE
Test: TF binding intensity (PBM fluorescence), negative control probe (arbitrary fluorescence units); higher = stronger binding
Protocol: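 gcPBM negative-control 36-bp genomic probes lacking TF binding sites. Each was incubated with recombinant human ETS1 or RUNX1 alone and detected by antibody fluorescence. Values are medians over replicate spots (4 spots for the ETS1-RUNX1 arrays, 3 for the ETS1-ETS1 array). The probes sit in constant array flanks that are not printed.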

Sequence	TF binding intensity
ACCTGTGAATAGACTGACCAAATGCAAGCTGGACCA (protein concentration 10 nM)	111
GGGGAAAATGAGCACAGGTGTGAAGCAGATCACAGG (protein concentration 10 nM)	170
CTCCCTCTCTCCCTCCCTCCCTCCCTCCCTCCCTTC (protein concentration 10 nM)	230
CAACGCAGACTACTAACCACTAGAGAATCCCAAGGC (protein concentration 1 nM)	485
AAATAAATTCTTGTCTGGGGCCGACATCTGTGTGGA (protein concentration 10 nM)	119
ATAGTACAAGCACTAGTCAAAGCTAGAGGTCACTCT (protein concentration 10 nM)	111
AAAAAAATAGCTTTAACCACAAAAACTCCTTGAAAA (protein concentration 1 nM)	514
GGCTCCTATATTAAAATTGGTATTAGTAGACAATGT (protein concentration 10 nM)	131
TTCTTCCCACCGCAGGGCATCTGCACGGGCCGCTCA (protein concentration 10 nM)	125
TTAATTAAGCGGTTTATATCAAGAAAAAGGCATTTC (protein concentration 10 nM)	115
CCTGCCTCATTTGCTCACGGGCTCCCTCCCTCAAGG (protein concentration 10 nM)	113
ATTTGGGTTCCAGCCCGCTAGCCTGCCTTTTCTCAT (protein concentration 10 nM)	92.9
TTTTGGATGATGCAAACCGCGCAAAAGCAGCATTCA (protein concentration 1 nM)	449
CTGGTGGCCACCCTTGTGGCGCTGAGGTGCTGAGGT (protein concentration 10 nM)	127
